Screening data as filed in PubChem BioAssay.
D3 ag: agonists of human D3 dopamine receptor; AID 652048; hit rate 0.58% among 410,000; max activation, %; D3R DiscoveRx beta-arrestin cells, luminescence, 90 min; in the data active means max activation above about 30%; further: 0% is about no effect
Target sequence (P35462 whole entry, looked up): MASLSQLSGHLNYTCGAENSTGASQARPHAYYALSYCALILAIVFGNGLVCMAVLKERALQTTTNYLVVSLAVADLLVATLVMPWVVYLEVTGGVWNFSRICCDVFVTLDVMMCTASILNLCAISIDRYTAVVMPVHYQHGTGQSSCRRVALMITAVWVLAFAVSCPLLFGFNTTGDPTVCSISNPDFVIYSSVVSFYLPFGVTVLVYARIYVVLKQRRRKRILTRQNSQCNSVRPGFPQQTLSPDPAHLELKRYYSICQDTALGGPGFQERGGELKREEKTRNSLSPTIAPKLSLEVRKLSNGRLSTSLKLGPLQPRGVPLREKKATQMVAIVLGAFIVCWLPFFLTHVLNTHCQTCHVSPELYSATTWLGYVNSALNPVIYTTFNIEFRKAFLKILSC
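Cells at 1500/well, incubated overnight, then treated with pinned compounds (dopamine as control) for 90 min at 37 degrees C. DiscoveRx reagent added for 30 - 60 minutes at room temperature; luminescence read.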
TRPML1 blocker: inhibitors of human TRPML1 channel; Q9GZU1; TRPML1-inducible cells, Ca2+ dye fluorescence, FDSS; hits give low values; inhibition of EC80 agonist-evoked calcium signal; activity change, negative = inhibition, % (test concentration not listed); hit rate 0.02% among 390,000; AID 624415; in the data active means activity change below about -50%; inconclusive means between about -30% and that limit;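 further: stimulus is agonist 54-4 at its EC80 concentration; on the % scale 0 is the no-effect control and ±100 the full control effect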
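TRPML1-DL cells, Tet-induced overnight (~16 h, 37 °C) at 1,500 cells/well, were loaded with Ca8 no-wash dye plus quencher for 45-90 min at room temperature. Compounds were pinned during FDSS kinetic reading; agonist 54-4 at EC80 (4 uM final) then added.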
TRPML1 agonist: activates the human TRPML1 channel | hit rate 0.12% among 410,000 | Q9GZU1 | TRPML1-expressing cells, Ca2+ dye fluorescence, FDSS | activation, % (no concentration beside the values); in the data active means activation above about 50%; inconclusive means mostly about 30% to 49%; further: 0% is about no effect
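Tet-induced TRPML1-DL cells, 1,500 per well, cultured overnight, were loaded with a no-wash Ca2+ dye for 45–90 min. Calcium fluorescence was recorded on the FDSS for 110 s after compound addition, before the EC80 agonist (4 uM 54-4) was added.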
D3 antag: antagonists of human D3 dopamine receptor. P35462. D3R cells, DiscoveRx beta-arrestin luminescence, antagonist mode; hits give low values. hit rate 2.5% among 360,000. max response, negative = inhibition, %; in the data active means max response below about -50%; inconclusive means no clear call, values can overlap the other calls; further: on the % scale 0 is the no-effect control and ±100 the full control effect
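Cells plated overnight at 1500 cells/well, then exposed to library compounds with dopamine controls for 90 minutes at 37 degrees C. DiscoveRx reagent added for 30–60 minutes at room temperature; luminescence read, quantitative HTS format.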
Numbers without * were called inactive; ? = inconclusive; / = not tested or not shown. Compounds with a hit are over-represented: about 2.9% of the library has one in this group of screens.

SMILES	D3 ag	TRPML1 blocker	TRPML1 agonist	D3 antag
Cc1ccc(-n2c(=O)c3c(c4cc(C)ccc4n3C)n(CC(=O)Nc3ccc(F)cc3)c2=O)cc1	-9	23	1	/
COC(=O)c1ccc(C(=O)OC)c(NC(=O)COC(=O)CCOc2ccc(C)cc2)c1	2	-17	0	-62*
Nc1nc2ccc(N3CCOCC3)cc2s1	-9	10	1	-76*
O=C(Nc1ccc(Br)cc1)c1ccc(F)c(S(=O)(=O)N2CCc3ccccc32)c1	1	43	2	/
O=C(CN1CCN(S(=O)(=O)c2ccc(Br)cc2)CC1)Nc1ccc(F)cc1F	-1	48	1	-51*
O=C(CSc1nnc(-c2ccco2)o1)NC(=O)C1COc2ccccc2O1 (configuration not stated)	3	36	0	-55*
O=C(N/N=C/c1cc(Cl)cc([N+](=O)[O-])c1O)C1CC1	-19	-8	-1	-57*
Cc1cccc(OCC(=O)Nc2ccc3c(c2)nc(CN2CCCCC2)n3C)c1	-14	4	0	-92*
CCC(=O)Oc1ccc(C/C(=N\O)c2ccc(O)cc2O)o1	56*	6	4	92
O=C(Cn1cc(SCc2ccccc2Cl)c2ccccc21)N1CCCCCC1	-7	23	2	/
O=C(N/N=C/c1ccc(Cl)c([N+](=O)[O-])c1)C1CC1	-2	0	2	-8
CN1CCc2c(sc3c2C(=O)NC(c2ccc(-c4ccc(Cl)cc4)o2)N3)C1 (configuration not stated)	-25	20	1	-81*
O=C(NCCc1csc2nc(-c3cccc(F)c3)nn12)c1ccc(Br)o1	8	1	1	/
CCCOP(=O)(c1ccc(N(C)C)cc1)C(O)c1cccnc1 (configuration not stated)	30*	4	0	-8
CCCn1c(=S)[nH]c2cc(C(=O)N3CCN(c4ccccc4)CC3)ccc2c1=O	8	5	0	7
C/C(=C1/C=Nc2ccccc21)c1ccc(N(C)C)cc1	/	/	0	/
O=S(=O)(/C(=C\c1ccc(C(F)(F)F)cc1)c1nc2ccccc2[nH]1)c1ccccc1	-12	-6	0	-93*
COc1ccc(NC(=O)CSc2n[nH]c(C(C)C)n2)c([N+](=O)[O-])c1	2	-18	0	-16
Cc1cc(/C=C2\SC(=S)NC2=O)c(C)n1-c1cccc(O)c1	-4	/	/	?
Cc1ccccc1OCC(O)CN1CCN(C)CC1 (configuration not stated)	-1	-14	1	16
CCNC(=O)c1c(NC(=O)c2nc(SC)ncc2Cl)sc2c1CCCC2	/	/	0	/
Fc1ccc(-c2csc3ncnc(N4CCN(c5ccccc5)CC4)c23)cc1	2	2	0	23
OCCn1c(-c2ccc3c(c2)OCO3)csc1=Nc1ccccc1	12	9	-1	-70*
Cc1ccc(N=C2C(=O)Nc3c(C)cccc32)cc1	-12	/	/	20
Cc1cc(Cl)cc(Br)c1OCCNCC(C)O (configuration not stated)	-13	-9	0	-71*
SMILES	D3 ag	TRPML1 blocker	TRPML1 agonist	D3 antag
OCCN1CCN(CC(O)COc2ccc3c(c2)OCO3)CC1 (configuration not stated)	0	-8	0	?
O=S1(=O)C=C[C@@H](CO)N1Cc1ccc(Br)cc1	5	/	-1	1
NS(=O)(=O)c1ccc(S(=O)(=O)N2CCN(c3nc(-c4cccs4)nc4ccccc34)CC2)cc1	/	/	0	/
C[C@@]12C(=O)OC(=O)[C@]1(C)C1CCC2O1	-68	2	1	-87*
COc1ccc2nc(-c3ccccc3)cc(OC)c2c1	33*	9	1	35
CCCSc1nsc(NC(=O)CC)n1	8	31	2	0
C#Cc1ccccc1OCCCN1CCC(C(O)(c2ccccc2)c2ccccc2)CC1	-14	/	4	?
CNc1ccc2c3c(cccc13)C(=O)N(C)C2=O	1	-13	78*	76
Cc1ccc(CSc2nnc(-c3ccc(NC(=O)CCc4ccccc4)cc3)n2C)cc1	/	/	0	/
COc1ccccc1NC(=O)Cn1c(=O)n(CCc2ccccc2)c(=O)c2c3c(sc21)CN(C(C)=O)CC3	-10	13	-1	/
O=[N+]([O-])c1ccc(/C=N\O)o1	-3	/	/	/
CCC(C)(C)C1CCC(=NNC(=S)Nc2cccnc2)CC1 (configuration not stated)	-13	3	-1	-64*
CC(CCCN(C)C)C(Cc1ccccc1)c1ccccc1 (configuration not stated)	-9	-12	1	-69*
COc1ccc(C(=O)C[n+]2cc(Br)cc(Br)c2)cc1	/	/	0	/
CCC(c1nnnn1Cc1ccccc1)N1CCN(C/C=C/c2ccccc2)CC1 (configuration not stated)	-8	/	-1	-99*
CN(Cc1ccccc1)C(=O)COC(=O)c1ccc2c(c1)OCO2	-9	-4	-1	6
CCc1[nH]nc2c1C(c1ccc(Br)s1)C(C#N)=C(N)O2 (configuration not stated)	-2	2	3	-56*
CC(O)(C#CCN1CCCCC1)c1ccccc1 (configuration not stated)	-25	9	4	?
CCCc1cc(=O)[nH]c(SCc2nc3ccccc3s2)n1	43*	1	1	39
COc1ccccc1CNC(=O)CCCn1c(=O)c2cccn2c2ccccc21	2	-2	0	/
Cc1ccn2c(Nc3c(C)cccc3C)c(-c3ccc(Cl)s3)nc2c1	-3	0	0	/
O=c1c2ccccc2[nH]c(=S)n1CCCN1CCN(c2ccccc2F)CC1	9	-8	0	-99*
Cc1c(Nc2ccc3nonc3c2[N+](=O)[O-])c(=O)n(-c2ccccc2)n1C	1	-1	0	-1
Fc1ccc(CN2CCCN(C(=S)Nc3ccc(F)cc3)CC2)cc1	-14	17	0	-59*
CC1CCN(S(=O)(=O)c2ccc(Oc3ccc([N+](=O)[O-])cc3)cc2)CC1	-19	7	2	-81*
SMILES	D3 ag	TRPML1 blocker	TRPML1 agonist	D3 antag
COc1ccc(C(C)NC(=O)C2CCN(CCOc3ccc(Cl)cc3Cl)CC2)cc1OC (configuration not stated)	-4	/	2	-92*
CC(C)c1nn2c(=O)cc(COC(=O)c3ccccc3NC(=O)C3CCCCC3)nc2s1	-11	25	3	/
O=C(c1ccco1)N1CCN(C2CN(C3CCCC3)S(=O)(=O)C2)CC1 (configuration not stated)	5	/	0	18
O=C1CC(c2ccccc2)CC(=O)C1Sc1ccc(Cl)cc1 (configuration not stated)	-14	-1	-1	-53*
CCCCN1CCc2c1nc1ccc(Br)cc1c2N	-39	-16	4	-84*
CCCCSCCCNC(=O)c1cn(CC)c2ccc(S(=O)(=O)N(C)C3CCCCC3)cc2c1=O	1	-10	1	/
